Assay outcomes from PubChem.
Compounds with a hit are over-represented: about 4.8% of the library has one in this group of screens.
DAX1 inh-1 = inhibits human nuclear receptor DAX1. HEK293 Gal4-DAX1 luciferase reporter, luminescence. inhibition, % at 6.75 µM. 340,000 compounds, 0.99% hits. AID 504766;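 active = inhibition above the mean over all tested compounds plus 3 SD, cut at about 4.2% in these data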;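 also: 0% = DAX1-transfected cells with DMSO and 100% = empty-vector control cells with DMSO; inhibition shows as a rise in luminescence from relieved DAX1 repression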
Target sequence (P51843 207-470 limits assumed): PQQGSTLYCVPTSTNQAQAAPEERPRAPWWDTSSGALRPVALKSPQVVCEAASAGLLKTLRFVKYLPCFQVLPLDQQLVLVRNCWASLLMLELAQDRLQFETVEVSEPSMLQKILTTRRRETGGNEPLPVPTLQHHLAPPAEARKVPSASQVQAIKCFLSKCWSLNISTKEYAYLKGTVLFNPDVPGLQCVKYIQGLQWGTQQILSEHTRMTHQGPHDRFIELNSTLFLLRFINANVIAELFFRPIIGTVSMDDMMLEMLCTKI
DAX1 inh-2 = inhibitors of DAX1 repression of SF-1 activated StAR promoter; inhibition, % at 6.8 µM; AID 652010; 370,000 compounds, 1.1% hits; HEK293T StAR-luciferase reporter, SF-1/DAX-1 repression relief;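 active = inhibition above the mean over all tested compounds plus 3 SD, cut at about 3.6% in these data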;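 also: 0% = DAX-1 cells with DMSO and 100% = cells lacking DAX-1 with DMSO; higher inhibition means more luminescence from relief of DAX-1 repression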
hgDAF12 agonist = hgDAF-12 agonism, primary luciferase screen; HEK293 GAL4-hgDAF12 UAS-luciferase reporter, agonist luminescence; normalized to butyrate control; activation, % at 6.8 µM; 370,000 compounds, 1.8% hits;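 active = activation above a cutoff set at the mean of all screened compounds plus 3 SD, cut at about 10% in these data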;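 also: 0% = DMSO wells and 100% = sodium butyrate wells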
hcDAF12 agonist = activators of H. contortus DAF-12 nuclear receptor; HEK293 hcDAF-12 lit1-tk-luc reporter, luminescence; 0% DMSO, 100% Δ7-dafachronic acid; activation, % at 6.8 µM; 370,000 compounds, 1.4% hits; AID 652067;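 active = activation above the mean of all tested compounds plus 3 SD, cut at about 5.5% in these data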;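 also: 100% = response to 3 µM Δ7-dafachronic acid high control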
ssDAF12 agonist = S. stercoralis DAF-12 activation, primary screen | AID 652126 | HEK293 ssDAF-12/GRIP1 lit1-tk-luc reporter, luminescence; % of 3 µM dafachronic acid response | activation, % at 6.8 µM | 370,000 compounds, 1% hits;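 active = activation above the mean over all tested compounds plus 3 SD, cut at about 0.9% in these data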;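 also: 0% = DMSO-only wells and 100% = 3 µM delta7-dafachronic acid wells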
SMARCA2 act = increases SMARCA2 function in MMTV reporter cells; AID 652017; activation, % at 9.1 µM; MG213 cells, MMTV-luciferase reporter, dexamethasone, overnight; 370,000 compounds, 1% hits; in the data active = activation above about 7.8%;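 also: 0% = vehicle wells and 100% = reference activator wells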
SMARCA2 act conf = confirmation of SMARCA2 (BRM) function activators; shares compounds with SMARCA2 act; MG213 cells, MMTV-luciferase with dexamethasone, luminescence, overnight; MG213 cells expressing E1A, Rb sequestered; DMSO wells 0%, reference activator 100%; activation, % at 9.1 µM; 3,500 compounds, 30% hits; AID 652260;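 active = activation above its plate's cutoff, the mean activation of tested wells plus 3 SD, cut at about 7.9% in these data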
VP16 Luc act = GAL4-VP16 reporter activation counter-screen | AID 686939 | shares compounds with SMARCA2 act | activation, % at 9.1 µM | 3,500 compounds, 41% hits | HEK293 GAL4-VP16 pG5luc reporter, luciferase luminescence; scaled: DMSO wells 0%, SAHA wells 100%;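 active = activation above the solvent-only control well mean plus 3 SD, averaged across control plates, cut at about 5.2% in these data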
An asterisk follows results filed as active.

O=C(NN1CCOCC1)c1ccc(Cl)c([N+](=O)[O-])c1 was read as DAX1 inh-1 -0.7, DAX1 inh-2 0.2, hgDAF12 agonist -1.6, hcDAF12 agonist -1.9, ssDAF12 agonist -1.3, SMARCA2 act 10.3*, SMARCA2 act conf 0.2 and VP16 Luc act 0.8.
For O=c1c2ccccc2oc2ccccc12 the results were DAX1 inh-2 0.6, hgDAF12 agonist 2.0, hcDAF12 agonist -1.2, ssDAF12 agonist -1.1 and SMARCA2 act 6.3.
C/C(=N/NC(=O)c1ccc(C(C)(C)C)cc1)c1cccnc1 was read as DAX1 inh-2 0.3, hgDAF12 agonist 1.8, hcDAF12 agonist 0.5, ssDAF12 agonist -0.5 and SMARCA2 act -4.5.
`O=C(Oc1ccccc1/C=C\C(=O)c1cc2ccccc2o1)c1ccccc1` gave DAX1 inh-1 -0.4, DAX1 inh-2 1.0, hgDAF12 agonist 9.8, hcDAF12 agonist 6.2*, ssDAF12 agonist -0.4, SMARCA2 act 8.7*, SMARCA2 act conf 2.0 and VP16 Luc act 9.6*.
`COc1ccc2cc(C#N)c(SCC(=O)NNC(=O)Cc3ccccc3)nc2c1` gave DAX1 inh-1 -0.7, DAX1 inh-2 -0.5, hgDAF12 agonist 0.4, hcDAF12 agonist -0.1, ssDAF12 agonist -0.7, SMARCA2 act 9.1*, SMARCA2 act conf 0.9 and VP16 Luc act 1.2.
COC(=O)[C@]12C[C@H](CC(=O)NCc3cccc(C(F)(F)F)c3)C(=O)N(Cc3ccco3)C1=C[C@H](COCc1ccccc1)O[C@@H]2C was read as DAX1 inh-2 -1.4, hgDAF12 agonist 6.1, hcDAF12 agonist -1.6, ssDAF12 agonist -0.7 and SMARCA2 act -0.3.
For Clc1ccc([C@H]2OC[C@@]3(CNC4CCCCC4)CS[C@H](c4ccc(Cl)cc4)N23)cc1 the results were DAX1 inh-2 0.8, hgDAF12 agonist -4.7, hcDAF12 agonist -2.6, ssDAF12 agonist -1.8 and SMARCA2 act 0.1.
Screening O=C(Nc1nncs1)C1COc2ccccc2O1 (configuration not stated) returned DAX1 inh-1 0.9, DAX1 inh-2 1.0, hgDAF12 agonist 4.2, hcDAF12 agonist -0.7, ssDAF12 agonist -0.5, SMARCA2 act 9.0*, SMARCA2 act conf 4.1 and VP16 Luc act 4.6.
For CCOC(=O)N1CCN(S(=O)(=O)c2ccc(C(=O)Nc3sc4c(c3C#N)CCC4)cc2)CC1 the results were DAX1 inh-1 0.9, DAX1 inh-2 0.2, hgDAF12 agonist 0.7, hcDAF12 agonist 4.0, ssDAF12 agonist -1.1, SMARCA2 act 10.9*, SMARCA2 act conf -2.2 and VP16 Luc act 0.6.
O=C1c2cccc3c2C2(O)c4c1cccc4C(=O)c1cccc(c12)C3=O was read as DAX1 inh-1 -1.8, DAX1 inh-2 -0.3, hgDAF12 agonist 2.5, hcDAF12 agonist 0.3, ssDAF12 agonist -1.3, SMARCA2 act 8.1*, SMARCA2 act conf -1.5 and VP16 Luc act 1.6.
`C/C(=C\c1ccccc1)C(=O)Nc1cc(C)on1` gave DAX1 inh-1 -0.2, DAX1 inh-2 0.2, hgDAF12 agonist 11.0*, hcDAF12 agonist 0.8, ssDAF12 agonist -1.2, SMARCA2 act 9.9*, SMARCA2 act conf 5.2 and VP16 Luc act 6.9*.
O=C(CSc1nnc(-c2cccnc2)o1)Nc1ccccc1Br was read as DAX1 inh-1 2.2, DAX1 inh-2 0.1, hgDAF12 agonist 1.9, hcDAF12 agonist -0.2, ssDAF12 agonist -0.9 and SMARCA2 act 2.8.
CC1CN(c2nc3ccccc3nc2SCC(=O)N2CCN(S(=O)(=O)c3ccccc3)CC2)CC(C)O1 (configuration not stated) was read as DAX1 inh-2 -3.6, hgDAF12 agonist -3.8, hcDAF12 agonist -3.9, ssDAF12 agonist -2.2 and SMARCA2 act -4.1.
COc1ccc(Cn2cc(CN3[C@H](Cc4ccccc4)COc4cc(Br)ccc4S3(=O)=O)nn2)cc1 was read as DAX1 inh-2 -1.4, hgDAF12 agonist 1.3, hcDAF12 agonist -2.6, ssDAF12 agonist -1.1 and SMARCA2 act -2.2.
For Cc1cc(C)nc(NC(=O)/C=C/c2cccs2)c1 the results were DAX1 inh-1 0.3, DAX1 inh-2 1.2, hgDAF12 agonist 5.5, hcDAF12 agonist 3.0, ssDAF12 agonist -0.2, SMARCA2 act 8.8*, SMARCA2 act conf 5.6 and VP16 Luc act 9.9*.
Screening Cc1ccc2c(Cl)cc(Cl)c(O)c2n1 returned DAX1 inh-1 -2.6, DAX1 inh-2 -1.5, hgDAF12 agonist -0.5, hcDAF12 agonist -0.6, ssDAF12 agonist -1.3, SMARCA2 act 10.3*, SMARCA2 act conf -15.7 and VP16 Luc act 11.2*.
For Cc1ccc(/C=C/C(=O)NC2CCCCCCC2)o1 the results were DAX1 inh-1 -0.6, DAX1 inh-2 1.6, hgDAF12 agonist 6.9, hcDAF12 agonist -1.4, ssDAF12 agonist -0.3, SMARCA2 act 8.0*, SMARCA2 act conf 19.6* and VP16 Luc act 4.5.
CCC(=O)Nc1cccc(NC(=S)NC(=O)c2cccs2)c1 was read as DAX1 inh-1 1.7, DAX1 inh-2 1.7, hgDAF12 agonist 3.6, hcDAF12 agonist 1.9, ssDAF12 agonist -0.6, SMARCA2 act 11.1*, SMARCA2 act conf 4.5 and VP16 Luc act 9.4*.
Screening O=C(OCC#CCSc1nnc(-c2c[nH]c3ccccc23)o1)c1ccc(F)cc1 returned hgDAF12 agonist 4.4, hcDAF12 agonist 1.6 and ssDAF12 agonist -1.3.
CN1CC=C(c2ccc(C(F)(F)F)cc2)N(c2ccc(Br)cc2)C1=O was read as DAX1 inh-2 -1.3, hgDAF12 agonist 1.8, hcDAF12 agonist -0.8, ssDAF12 agonist -1.3 and SMARCA2 act 2.3.
Screening COc1ccccc1CCn1cnc(-c2cccc(F)c2)c1CC(C)C returned DAX1 inh-2 -2.2, hgDAF12 agonist -3.1, hcDAF12 agonist -1.5, ssDAF12 agonist -1.5 and SMARCA2 act -8.2.
`Cc1cc(C)c2oc(-c3ccc(C)c(NC(=S)NC(=O)/C=C/c4ccco4)c3)nc2c1` gave DAX1 inh-1 1.1, DAX1 inh-2 0.3, hgDAF12 agonist 2.7, hcDAF12 agonist 3.9, ssDAF12 agonist 0.3 and SMARCA2 act 2.3.
Cc1ccccc1NC(=O)c1sc(NC(=O)C2CC2)nc1C was read as DAX1 inh-1 3.0, DAX1 inh-2 -0.1, hgDAF12 agonist 1.7, hcDAF12 agonist -0.3, ssDAF12 agonist -1.4, SMARCA2 act 8.4*, SMARCA2 act conf 1.1 and VP16 Luc act 0.4.
